Laboratory results: PubChem BioAssay AID1626 (SRMLSC, 2009)
In all, about 220,000 compounds went through this assay and about 2,000 (0.91%) were called active. Not shown: some 2% with an inconclusive outcome. Rule as the data show it: inconclusive = inhibition above about 80% without an active follow-up result; inactive = below that; test concentration not stated here. Not all results are given here. Measured potencies and affinities stand elsewhere.

Assay: M. tuberculosis H37Rv growth inhibitors, H37Rv strain (AID 1626);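 also: bacteria incubated seven days before Alamar blue readout; 0% = bacteria only wells and 100% = bacteria with antibiotic wells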
Settings: active compounds read high, concentration not given here

Row | Compound | inhibition
1 | O=[N+]([O-])c1ccc(C2CCCC/C2=N/OCc2ccccc2F)c([N+](=O)[O-])c1 (stereo not drawn) | 0.93% (inactive)
2 | CC1CC(=O)c2cnc(Nc3cccc(C(F)(F)F)c3)nc2C1 (stereo not drawn) | 2.97% (inactive)
3 | O=C(Cn1nc(-c2ccccc2)c2ccccc2c1=O)NCC1CCCO1 (stereo not drawn) | 8.76% (inactive)
4 | Cc1ccc(-n2c(C)cc3c2CCCC3=O)cc1 | -0.32% (inactive)
5 | COC(=O)c1ccc(C(C(=O)NC2CCCCC2)N(C(=O)Cc2cccs2)C2CC2)cc1 (stereo not drawn) | -2.62% (inactive)
6 | COc1ccc(CCNC(=O)C2CCN(c3ccc(N4CCOCC4)nn3)CC2)c(OC)c1 | 6.05% (inactive)
7 | c1cnc2nc(-c3ccc4c(c3)OCO4)cn2c1 | -8.76% (inactive)
8 | COc1ccc(-c2nc3ncccn3c2Br)cc1 | -1.31% (inactive)
9 | CC(NC(=O)COC(=O)Cc1ccsc1)c1ccccc1 (stereo not drawn) | -0.56% (inactive)
10 | O=C(NCc1ccccc1)N(Cc1cc2cc3c(cc2[nH]c1=O)OCCO3)CC1CCCO1 (stereo not drawn) | -1.33% (inactive)
11 | CC1CCN(Cc2c(C#N)c3ccccc3n2C)CC1 | -4.52% (inactive)
12 | Cc1nc(Nc2c(Cl)cccc2Cl)sc1C(=O)Nc1ccccc1 | 10.3% (inactive)
13 | Cc1nc(Nc2ccccc2)sc1C(=O)Nc1ccccc1 | 21.1% (inactive)
14 | O=C(OCC(=O)c1ccc[nH]1)c1ccc(S(=O)(=O)N2CCCCC2)cc1 | -10.2% (inactive)
15 | S=c1[nH]nc(COc2ccccc2)n1/N=C/C=C/c1ccccc1 | 12.1% (inactive)
16 | CCN(CC)C(=O)N1CCN(S(=O)(=O)c2ccc(C)cc2)CC1 | -9.01% (inactive)
17 | O=C(COc1ccccc1)Nn1c(-c2ccccc2)nc2ccccc2c1=O | -3.31% (inactive)
18 | O=C(N/N=C/c1ccncc1)c1ccc(NS(=O)(=O)c2cccs2)cc1 | -0.88% (inactive)
19 | COc1ccc(N2CCN(c3cnc4ccccc4n3)CC2)cc1 | -9.34% (inactive)
20 | c1ccc(N2CCN(c3cnc4ccccc4n3)CC2)cc1 | 5.67% (inactive)
21 | CC(C)C(NS(=O)(=O)c1cccc2nsnc12)C(=O)NCCC1=CCCCC1 (stereo not drawn) | -3.27% (inactive)
22 | Cc1cc(O)c(C(C[N+](=O)[O-])c2ccc(Cl)cc2)c(=O)o1 (stereo not drawn) | 6.11% (inactive)
23 | Cc1[nH]c2ccccc2c1C(C[N+](=O)[O-])c1cccc(O)c1 (stereo not drawn) | 6.89% (inactive)
24 | Cc1[nH]n(-c2ccccc2)c(=O)c1C(C[N+](=O)[O-])c1ccccc1Cl (stereo not drawn) | 3.54% (inactive)
25 | O=c1[nH][nH]c(-c2ccccc2O)c1C(C[N+](=O)[O-])c1ccccc1 (stereo not drawn) | 6.94% (inactive)

Row | Compound | inhibition
26 | Cc1ccc(C(C[N+](=O)[O-])c2c(-c3ccccc3O)[nH][nH]c2=O)cc1 (stereo not drawn) | 4.79% (inactive)
27 | Cc1cc(O)c(C(C[N+](=O)[O-])c2ccc(Cl)cc2Cl)c(=O)o1 (stereo not drawn) | 2.19% (inactive)
28 | O=C(Nc1ccccc1)c1ccc(NCc2cccnc2)c(S(=O)(=O)N2CCOCC2)c1 | 1.54% (inactive)
29 | COc1cc(-c2nc3n(n2)C(c2ccncc2)C(C(N)=O)=C(C)N3)cc(OC)c1OC (stereo not drawn) | -5.67% (inactive)
30 | COc1cccc(C2=CC(c3cccc(OC)c3OC)n3nnnc3N2)c1 (stereo not drawn) | -6.61% (inactive)
31 | O=C(COC(=O)c1cc(S(=O)(=O)N2CCCC2)ccc1O)Nc1ccc(S(=O)(=O)N2CCOCC2)cc1 | 1.29% (inactive)
32 | CN1CCC(N(C)C(=O)c2cc(=O)c3ccccc3o2)CC1 | 18.1% (inactive)
33 | CCOC(=O)c1sc2nc(CSc3ccccc3)nc(NCCN(C)C)c2c1C | -5.4% (inactive)
34 | Cc1sc2nc(CSc3ccccc3)nc(N3CCN(C)CC3)c2c1C | 0.24% (inactive)
35 | CCC(C)NC(=O)c1c(N)n(/N=C/c2cccnc2)c2nc3ccccc3nc12 (stereo not drawn) | 7.17% (inactive)
36 | CC(C)CNC(=O)c1c(N)n(/N=C/c2ccccn2)c2nc3ccccc3nc12 | -5.94% (inactive)
37 | Cc1ccc(CSCc2ccc(C(=O)NCC3CCCO3)o2)cc1 (stereo not drawn) | 6.03% (inactive)
38 | CCOC(=O)c1ccc(NC(=S)N2CCN(c3ccc(N4CCOCC4)nn3)CC2)cc1 | 4.49% (inactive)
39 | CC(C)C(NC(=O)c1ccccc1)C(=O)NC1=NCCS1 (stereo not drawn) | -2.59% (inactive)
40 | O=C(Nc1nc2ccccc2s1)c1cc(-c2ccccc2)nn1-c1ccccc1 | -3.23% (inactive)
41 | CCc1nnc(NC(=O)c2cc(-c3ccccc3)nn2-c2ccccc2)s1 | 19.3% (inactive)
42 | CC(OC(=O)CCC(=O)c1cccs1)C(=O)Nc1ccc(Cl)cn1 (stereo not drawn) | 2.41% (inactive)
43 | OC1CCN(c2cc(-c3ccccc3)nc3cc(-c4ccc(F)cc4)nn23)CC1 | 5.18% (inactive)
44 | Fc1ccc(-c2cc3nc(-c4ccccc4)cc(N4CCOCC4)n3n2)cc1 | 1.89% (inactive)
45 | O=C(O)C(Oc1ccc2c3c(c(=O)oc2c1)CCC3)c1ccccc1 (stereo not drawn) | -10.3% (inactive)
46 | Cc1ccc(Nc2nnc(SCC(=O)Nc3ncc(S(=O)(=O)c4ccc([N+](=O)[O-])cc4)s3)s2)cc1 | 0% (inactive)
47 | Cc1nnc(SCC(=O)Nc2ncc(S(=O)(=O)c3ccc([N+](=O)[O-])cc3)s2)s1 | -0.12% (inactive)
48 | COc1ccc(OCC(O)CNC(=O)Nc2cc(C)cc(C)c2)cc1 (stereo not drawn) | -16.7% (inactive)
49 | CCOC(=O)C(Cc1ccccc1)C(=O)Nc1ccc(NC(=O)C(Cc2ccccc2)C(=O)OCC)cc1 (stereo not drawn) | 3.39% (inactive)
50 | CCOC(=O)C(Cc1ccccc1)C(=O)Nc1ccccc1C (stereo not drawn) | -5.73% (inactive)

Row | Compound | inhibition
51 | COC(=O)c1cn(NC(=O)Cc2cccc(OC)c2)c(=O)c2ccccc12 | 3.66% (inactive)
52 | CC1CCN(S(=O)(=O)N2CCC(C(=O)NCc3cccs3)CC2)CC1 | -4.64% (inactive)
53 | Cc1cc(C(=O)COc2ncnc3sccc23)c(C)n1C | -3.73% (inactive)
54 | Cc1noc(-c2ccccc2OC(=O)c2ccccc2)n1 | 1.9% (inactive)
55 | COC(=O)c1cc(Sc2c(Cl)cccc2Cl)ccn1 | 34% (inactive)
56 | COC(=O)c1ncccc1SC | -0.23% (inactive)
57 | S=C(NCc1ccco1)Nc1ccc(Br)cc1Cl | 4.87% (inactive)
58 | O=c1cc(-c2ccccc2)c2ccccc2[nH]1 | -8.75% (inactive)
59 | O=C(c1c[nH]cc1-c1ccccc1)c1cccc2ccccc12 | -3.22% (inactive)
60 | COc1ccc(C(CC(=O)Nc2ccccc2OC)n2cccc2)cc1 (stereo not drawn) | 3.19% (inactive)
61 | CCOC(=O)N1CCN(C(=O)CN(c2ccc(OC)cc2)S(C)(=O)=O)CC1 | -8.65% (inactive)
62 | CCn1c(=O)c(C(=O)NC(C)C)c(O)c2ccccc21 | 0.51% (inactive)
63 | O=S(=O)(Nc1ccccc1)c1ccc(-c2csnn2)cc1 | 8.85% (inactive)
64 | CCN(CC)C(=O)CN(c1cc(Cl)ccc1OC)S(=O)(=O)c1ccc(C)c([N+](=O)[O-])c1 | 4.94% (inactive)
65 | O=C(COc1ccc(Cl)cc1)NCc1nnc2c3ccccc3c(-c3ccccc3)nn12 | 32.3% (inactive)
66 | O=C(NCc1nnc2c3ccccc3c(-c3ccccc3)nn12)c1ccccc1Cl | 17.6% (inactive)
67 | CCn1nc(C(=O)NCCc2ccc(S(N)(=O)=O)cc2)c2ccccc2c1=O | -2.56% (inactive)
68 | COc1cc(C(CCN2CCCCC2)c2c(OC)cc(OC)c3c(-c4ccccc4)cc(=O)oc23)cc(OC)c1OC (stereo not drawn) | 10.2% (inactive)
69 | COc1cc(OC)c2c(-c3ccccc3)cc(=O)oc2c1C(CCN1CCN(c2ccccc2)CC1)c1ccc(N(C)C)cc1 (stereo not drawn) | 13.6% (inactive)
70 | COc1ccc(C(CCN2CCCC2)c2c(OC)cc(OC)c3c(-c4ccccc4)cc(=O)oc23)cc1 (stereo not drawn) | 64.5% (inactive)
71 | COc1ccc(C(CCN2CCN(c3ccccc3)CC2)c2c(OC)cc(OC)c3c(-c4ccccc4)cc(=O)oc23)cc1 (stereo not drawn) | 6.72% (inactive)
72 | CC(C)CCn1nnnc1C(C(C)C)N1CCC(C(N)=O)CC1 (stereo not drawn) | -6.25% (inactive)
73 | CC(/C=C/c1ccco1)=N\NC(=O)c1cc(C)[nH]n1 | -12% (inactive)
74 | O=C(Nc1ccccc1O)c1cc(S(=O)(=O)N2CCOCC2)ccc1Cl | 6.89% (inactive)
75 | NNc1nc(-c2ccccc2)cs1 | 4.39% (inactive)

Row | Compound | inhibition
76 | Cc1ccc(/C=C\c2nccc3c2[nH]c2ccccc23)cc1 | 42.1% (inactive)
77 | Fc1ccc(/C=C\c2nccc3c2[nH]c2ccccc23)cc1 | 8.94% (inactive)
78 | Cc1ccc(/C=N/NC(=O)Cn2nnc(N)n2)cc1 | -5.78% (inactive)
79 | CCC(C)[C@H](NC(=O)NCCC1=CCCCC1)C(=O)OC (stereo partly drawn) | -7.06% (inactive)
80 | O=C(CSc1ncccn1)N/N=C/c1ccc(OC2CSC2)cc1 | 0.1% (inactive)
81 | CCc1ccc(-c2nn(-c3cc(Cl)ccc3[N+](=O)[O-])c(=O)c3ccccc23)cc1 | 3.9% (inactive)
82 | CC(C)=C1SC(N2CCOCC2)=NC1=O | -2.58% (inactive)
83 | Cc1c(C(=O)O)cccc1N1C(=O)Nc2ccccc2N1O | 5.34% (inactive)
84 | Clc1ccc(-c2nnc(CSc3nnc(-c4cccs4)o3)o2)cc1 | 12.5% (inactive)
85 | c1ccc(-c2nnc(CSc3nnc(-c4cccs4)o3)o2)cc1 | 39.4% (inactive)
86 | Cc1ccc(Nc2nc(CSc3n[nH]c(N)n3)cs2)cc1 | 9.31% (inactive)
87 | c1ccc(-c2nc(CSc3nnc(-c4cccs4)o3)cs2)cc1 | 2.37% (inactive)
88 | O=C(Nc1nc(-c2cccc3ccccc23)cs1)c1ccc2c(c1)S(=O)(=O)c1ccccc1C2=O | 4.24% (inactive)
89 | Cc1cccc(NC(=S)N(Cc2cccs2)Cc2cc3cc(C)ccc3[nH]c2=O)c1 | 8.62% (inactive)
90 | CC(=O)O/C(=C\c1cn(C(C)=O)c2ccccc12)C(=O)O | 7.86% (inactive)
91 | CCCCN(CCCC)C(=O)CSc1nnc(-c2cc(OC)c(OC)c(OC)c2)o1 | 5.31% (inactive)
92 | CCOC(=O)N1CCN(C(=O)CSc2nnc(Cc3ccccc3)o2)CC1 | 3.59% (inactive)
93 | COc1cc(OC)cc(-c2nnc(SCC(=O)N3CCCCC3)o2)c1 | 13.8% (inactive)
94 | COc1cc(OC)cc(-c2nnc(SCC(=O)N3CCCC3)o2)c1 | 14.8% (inactive)
95 | CCOC(=O)CSc1nnc(-c2ccccc2)o1 | 27.1% (inactive)
96 | O=C(CSc1nnc(COc2ccccc2)o1)N1CCN(c2ccccc2)CC1 | 7.79% (inactive)
97 | COc1cc(-c2nnc(SCC(=O)c3ccccc3)o2)cc(OC)c1OC | -0.24% (inactive)
98 | CCOC(=O)CSc1nnc(-c2cccnc2)o1 | -8.92% (inactive)
